# Measurements reported in PubChem BioAssay (NCI).
# Several values for one entry are separate records, joined by “and”; a condition that tells them apart may be missing. Equal values may be shown once. About 79,000 compounds went through this panel and 15% of them were active in at least one assay; those are over-represented in the sample as a whole. Some compounds were tested as several samples or in several runs, with calls that do not always agree. Activity calls are given as the source filed them. Cut-off read from the data, not from the text of the source: active = growth inhibition above about 70%; inactive = the rest.
# Columns and labels:
# [1] = NCI Yeast Anticancer Drug Screen. Data for the rad52 strain (AID 147);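 note: 0% = growth of vehicle-treated control cultures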; settings: S. cerevisiae rad52 mutant growth inhibition, stronger effect = higher value
# In short: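 Inhibition of yeast growth, referenced to vehicle controls, was the measured output for a strain with defective DNA damage repair.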
# [2] = NCI Yeast Anticancer Drug Screen. Data for the wt1 strain (AID 149);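 note: 0% = growth of vehicle-treated wt1 cultures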; settings: S. cerevisiae wt1 strain (SPY 50644) growth inhibition, stronger effect = higher value
# In short: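 wt1 strain grown with compound or vehicle; inhibition taken from the growth difference.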
# [3] = NCI Yeast Anticancer Drug Screen. Data for the rad50EPP+ strain (AID 151);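 note: 0% = growth of vehicle-treated control cultures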; settings: S. cerevisiae rad50 mutant strain, stronger effect = higher value
# In short: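 Genetically defined yeast (rad50EPP+, DNA damage repair alteration) is grown with compound, and inhibition of growth is expressed relative to vehicle-treated controls.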
# [4] = NCI Yeast Anticancer Drug Screen. Data for the mgt1 strain (AID 153); settings: S. cerevisiae mgt1 mutant growth inhibition, stronger effect = higher value
# In short: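 In the mgt1 strain, test compounds were added and growth inhibition was determined relative to vehicle-treated controls.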
# [5] = NCI Yeast Anticancer Drug Screen. Data for the rad50 strain (AID 155);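 note: 0% = growth of vehicle-only cultures of the same strain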; settings: S. cerevisiae rad50 strain growth inhibition, stronger effect = higher value
# In short: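 DNA repair mutant yeast, compound exposure, growth read-out; inhibition is taken relative to vehicle.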
# [6] = NCI Yeast Anticancer Drug Screen. Data for the mec2-1 strain (AID 157); settings: S. cerevisiae mec2-1 strain, stronger effect = higher value
# In short: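 Each compound was tested on mec2-1 yeast, a strain altered in DNA damage repair or cell cycle control. Growth inhibition is reported relative to vehicle.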
# [7] = NCI Yeast Anticancer Drug Screen. Data for the rad14 strain (AID 159);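 note: 0% = growth of vehicle-treated control cultures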; settings: S. cerevisiae rad14 strain growth inhibition, stronger effect = higher value
# In short: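 DNA repair-defective yeast, compound-exposed; % growth inhibition derived by comparison with vehicle-treated controls.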
# [8] = NCI Yeast Anticancer Drug Screen. Data for the sgs1 mgt1 strain (AID 161);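 note: 0% = growth of cultures given vehicle only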; settings: S. cerevisiae sgs1 mgt1 strain, stronger effect = higher value
# In short: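 Test agents were incubated with a DNA-repair-mutant yeast strain. Growth was then read and compared against vehicle-treated controls.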
# [9] = NCI Yeast Anticancer Drug Screen. Data for the CLN2oe strain (AID 163);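 note: 0% = growth of vehicle-only control cultures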; settings: S. cerevisiae CLN2oe strain, stronger effect = higher value
# In short: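 First, the altered yeast strain was treated with each compound; second, its growth was measured; finally, inhibition was derived by comparison with vehicle controls.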
# [10] = NCI Yeast Anticancer Drug Screen. Data for the cln2 rad14 strain (AID 165);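 note: 0% = growth equal to vehicle treated cultures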; settings: S. cerevisiae cln2 rad14 strain, stronger effect = higher value
# In short: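 Test compounds were added to cln2 rad14 yeast cultures; inhibition of growth was then determined by comparison with vehicle treatment.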
# [11] = NCI Yeast Anticancer Drug Screen. Data for the bub3 strain (AID 167); settings: S. cerevisiae bub3 mutant strain, stronger effect = higher value
# In short: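 In this screen, a yeast mutant lacking normal mitotic checkpoint function is challenged with compound. Relative growth versus vehicle gives the inhibition value.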
# [12] = NCI Yeast Anticancer Drug Screen. Data for the mlh1 strain (AID 171);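 note: 0% = growth of vehicle-treated control cultures of the same strain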; settings: S. cerevisiae mlh1 strain growth inhibition, stronger effect = higher value
# In short: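 Inhibition values reflect reduced yeast growth in the presence of compound, referenced to vehicle controls, using a strain chosen for its alteration in DNA repair or cell cycle control.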
# [13] = NCI Yeast Anticancer Drug Screen. Data for the sgs1 strain (AID 173);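 note: 0% = growth of vehicle-only control cultures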; settings: S. cerevisiae sgs1 mutant, stronger effect = higher value
# In short: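 Vehicle-treated cultures served as reference for growth inhibition of a yeast strain altered in DNA damage repair or cell cycle control after compound exposure.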
# [14] = NCI Yeast Anticancer Drug Screen. Data for the mlh1 rad18 strain (AID 175); settings: S. cerevisiae mlh1 rad18 strain growth inhibition, stronger effect = higher value
# In short: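 Inhibition values reflect reduced growth of mutant yeast versus vehicle-treated controls following compound exposure; the mutations affect DNA damage repair.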
# [15] = NCI Yeast Anticancer Drug Screen. Data for the rad18 strain (AID 177); settings: S. cerevisiae rad18 mutant growth inhibition, stronger effect = higher value
# In short: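 Steps: expose repair-mutant yeast to compound; measure growth; express as inhibition relative to vehicle control.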
# [16] = at 5.0 µM (retest, dose inferred, filed as 0.5)
# [17] = at 50.0 µM (retest, dose inferred, filed as 5.0)
structure (smiles),measurement,setting,value
Cc1cc(N(CCOS(C)(=O)=O)CCOS(C)(=O)=O)ccc1C=Nc1ccc(-c2csc(-c3ccccc3)n2)c(Cl)c1,growth inhibition,[1]; at 1.2 µM,14% (inactive)
same,growth inhibition,[1]; at 3.7 µM,57% (inactive)
same,growth inhibition,[1]; at 11.0 µM,90% (active)
same,growth inhibition,[1]; at 33.0 µM,96% (active)
same,growth inhibition,[1]; at 100.0 µM,84% (active)
same,growth inhibition,[2]; at 1.2 µM,-26% (inactive)
same,growth inhibition,[2]; at 3.7 µM,-8% (inactive)
same,growth inhibition,[2]; at 11.0 µM,56% (inactive)
same,growth inhibition,[2]; at 33.0 µM,98% (active)
same,growth inhibition,[2]; at 100.0 µM,92% (active)
same,growth inhibition,[3]; at 1.2 µM,3% (inactive)
same,growth inhibition,[3]; at 3.7 µM,-1% (inactive)
same,growth inhibition,[3]; at 11.0 µM,13% (inactive)
same,growth inhibition,[3]; at 33.0 µM,62% (inactive)
same,growth inhibition,[3]; at 100.0 µM,85% (active)
same,growth inhibition,[4]; at 1.2 µM,13% (inactive)
same,growth inhibition,[4]; at 3.7 µM,43% (inactive)
same,growth inhibition,[4]; at 11.0 µM,81% (active)
same,growth inhibition,[4]; at 33.0 µM,98% (active)
same,growth inhibition,[4]; at 100.0 µM,92% (active)
same,growth inhibition,[5]; at 1.2 µM,2% (inactive)
same,growth inhibition,[5]; at 3.7 µM,28% (inactive)
same,growth inhibition,[5]; [16],53% (inactive) and 4% (inactive)
same,growth inhibition,[5]; at 11.0 µM,78% (active)
same,growth inhibition,[5]; at 33.0 µM,96% (active)
same,growth inhibition,[5]; [17],96% (active) and 94% (active)
same,growth inhibition,[5]; at 50.0 µM,93.2% (active)
same,growth inhibition,[5]; at 100.0 µM,91% (active)
same,growth inhibition,[6]; at 1.2 µM,-2% (inactive)
same,growth inhibition,[6]; at 3.7 µM,30% (inactive)
same,growth inhibition,[6]; [16],51% (inactive) and -1% (inactive)
same,growth inhibition,[6]; at 11.0 µM,85% (active)
same,growth inhibition,[6]; at 33.0 µM,97% (active)
same,growth inhibition,[6]; [17],97% (active)
same,growth inhibition,[6]; at 50.0 µM,97.1% (active)
same,growth inhibition,[6]; at 100.0 µM,92% (active)
same,growth inhibition,[7]; at 1.2 µM,4% (inactive)
same,growth inhibition,[7]; at 3.7 µM,53% (inactive)
same,growth inhibition,[7]; at 11.0 µM,91% (active)
same,growth inhibition,[7]; at 33.0 µM,97% (active)
same,growth inhibition,[7]; at 100.0 µM,91% (active)
same,growth inhibition,[8]; [16],20% (inactive) and 8% (inactive)
same,growth inhibition,[8]; [17],5% (inactive) and 97% (active)
same,growth inhibition,[8]; at 50.0 µM,82.8% (active) and 96.2% (active)
same,growth inhibition,[9]; at 1.2 µM,36% (inactive)
same,growth inhibition,[9]; at 3.7 µM,37% (inactive)
same,growth inhibition,[9]; at 11.0 µM,79% (active)
same,growth inhibition,[9]; at 33.0 µM,98% (active)
same,growth inhibition,[9]; at 100.0 µM,92% (active)
same,growth inhibition,[10]; [16],29% (inactive) and -6% (inactive)
same,growth inhibition,[10]; [17],-5% (inactive) and 95% (active)
same,growth inhibition,[10]; at 50.0 µM,82.8% (active) and 92.5% (active)
same,growth inhibition,[11]; at 1.2 µM,0% (inactive)
same,growth inhibition,[11]; at 3.7 µM,20% (inactive)
same,growth inhibition,[11]; [16],18% (inactive) and 0% (inactive)
same,growth inhibition,[11]; at 11.0 µM,76% (active)
same,growth inhibition,[11]; at 33.0 µM,97% (active)
same,growth inhibition,[11]; [17],-19% (inactive) and 95% (active)
same,growth inhibition,[11]; at 50.0 µM,81.4% (active) and 94% (active)
same,growth inhibition,[11]; at 100.0 µM,92% (active)
same,growth inhibition,[12]; at 1.2 µM,-1% (inactive)
same,growth inhibition,[12]; at 3.7 µM,25% (inactive)
same,growth inhibition,[12]; at 11.0 µM,80% (active)
same,growth inhibition,[12]; at 33.0 µM,97% (active)
same,growth inhibition,[12]; at 100.0 µM,90% (active)
same,growth inhibition,[13]; at 1.2 µM,10% (inactive)
same,growth inhibition,[13]; at 3.7 µM,22% (inactive)
same,growth inhibition,[13]; at 11.0 µM,82% (active)
same,growth inhibition,[13]; at 33.0 µM,97% (active)
same,growth inhibition,[13]; at 100.0 µM,92% (active)
same,growth inhibition,[14]; [16],86% (active) and 5% (inactive)
same,growth inhibition,[14]; [17],95% (active) and 96% (active)
same,growth inhibition,[14]; at 50.0 µM,95.2% (active)
same,growth inhibition,[15]; at 1.2 µM,58% (inactive)
same,growth inhibition,[15]; at 3.7 µM,83% (active)
same,growth inhibition,[15]; at 11.0 µM,94% (active)
same,growth inhibition,[15]; at 33.0 µM,97% (active)
same,growth inhibition,[15]; at 100.0 µM,89% (active)
C[Si](C)(C)/C=C/CCNC(C#N)c1ccccc1 (stereo not drawn),growth inhibition,[1]; at 1.2 µM,-10% (inactive)
same,growth inhibition,[1]; at 3.7 µM,-9% (inactive)
same,growth inhibition,[1]; at 11.0 µM,48% (inactive)
same,growth inhibition,[1]; at 33.0 µM,32% (inactive)
same,growth inhibition,[1]; at 100.0 µM,93% (active)
same,growth inhibition,[2]; at 1.2 µM,3% (inactive)
same,growth inhibition,[2]; at 3.7 µM,-2% (inactive)
same,growth inhibition,[2]; at 11.0 µM,41% (inactive)
same,growth inhibition,[2]; at 33.0 µM,35% (inactive)
same,growth inhibition,[2]; at 100.0 µM,95% (active)
same,growth inhibition,[3]; at 1.2 µM,-28% (inactive)
same,growth inhibition,[3]; at 3.7 µM,-44% (inactive)
same,growth inhibition,[3]; at 11.0 µM,-17% (inactive)
same,growth inhibition,[3]; at 33.0 µM,-30% (inactive)
same,growth inhibition,[3]; at 100.0 µM,74% (active)
same,growth inhibition,[4]; at 1.2 µM,-14% (inactive)
same,growth inhibition,[4]; at 3.7 µM,-25% (inactive)
same,growth inhibition,[4]; at 11.0 µM,38% (inactive)
same,growth inhibition,[4]; at 33.0 µM,22% (inactive)
same,growth inhibition,[4]; at 100.0 µM,94% (active)
same,growth inhibition,[5]; at 1.2 µM,-14% (inactive)
same,growth inhibition,[5]; at 3.7 µM,-28% (inactive)
same,growth inhibition,[5]; [16],98% (active)
same,growth inhibition,[5]; at 11.0 µM,47% (inactive)
same,growth inhibition,[5]; at 33.0 µM,10% (inactive)
same,growth inhibition,[5]; [17],99% (active)
same,growth inhibition,[5]; at 50.0 µM,89.7% (active)
same,growth inhibition,[5]; at 100.0 µM,92% (active)
same,growth inhibition,[6]; at 1.2 µM,-21% (inactive)
same,growth inhibition,[6]; at 3.7 µM,-23% (inactive)
